The source of these data is PubChem BioAssay (NCI).

Structures are written as SMILES. This is part of a sample that, as a whole, favours compounds with a hit. Of some 83,000 tested, about 20% had one in any assay.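 Testing used 96-well plates and a 48-hour single-concentration exposure. Example: -40 means 40% of the starting cells died.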 Values without a mark were called inactive. Activity calls are given as the source filed them. The calls were made as follows: active = growth percent below 10; inactive = the rest.

Common to all, as to test: NCI-60 one-dose screen, 48 h (100 = growth as untreated, 0 = no growth, -100 = all killed)
What all share (conditions): 10 µM unless noted

For test [1], the system named is DU-145 prostate.
Test [2] deals with MALME-3M melanoma.
Test [3] deals with MDA-MB-231 breast.
Test [4] relates to RXF 393 renal.
Test [5] has as its system SF-268 CNS.
The test system of test [6] is SF-295 CNS.
Test [7] deals with SF-539 CNS.
Test [8] concerns UACC-257 melanoma.
The subject of test [9] is M14 melanoma.

As to `COc1ccc(N=Nc2nccs2)c(O)c1`, the growth in test [1] was 51.3%; in test [2], 92.1%; in [3], 35.8%; in test [4] it was 52.7%; in test [5], 26.4%; in test [6], 95%. The results for the growth in test [7], in test [8] and in test [9] were 40.2%, 85.3% and 59.6%, respectively.
Consider `COc1cc(C)c(C2C(C#N)=C(N)Oc3n[nH]c(-c4cccs4)c32)cc1C(C)C` (stereo unspecified), for which the growth in test [1] is 108%; in test [2], 121%; in test [3] it was 107%; in test [4], 99.5%; in test [5] it was 101%; in test [6] it was 101%. For the same compound, the growth in test [7] is 104%; in test [8], 90.4%; in [9], 105%.
Take `O=c1ccccc(-c2ccc(Br)cc2)c1O`: the growth in test [1] was 20.3%; in test [2] it was 10.6%; in [3] it was 32.9%; in test [4], 46.2%; in test [5], 12.8%; in test [6] it was 17.9%. For the same compound, the growth in test [7] is -0.947% (active); in test [8], 1.13% (active); in test [9], -10.8% (active).
On to `COc1ccc2c(c1)C(=O)/C(=C/c1cccnc1)CC2`, for which the growth in test [1] is 97%; in test [2] it was 106%; in test [3] it was 87.7%; in test [4], 109%; in test [5], 94.2%; in [6], 84.2%. For the same compound, the growth in [7] was 90.5%; in [8] it was 108%; in test [9], 102%.
Consider `O=C(Cc1ccc(/C=C/C(=O)c2ncc[nH]2)cc1)Nc1ccc(F)cc1`, for which the growth in test [1] was 15.9%; in test [2] it was 96.6%; in test [3], 22.6%; in test [4], 19.3%; in test [5], 27.7%; in test [6] it was 33.1%. In addition, the values for the growth in [7], in test [8] and in test [9] were -21.7% (active), 92.1% and 54.9%, respectively.
Turning to `NC(=NC1C2CC3CC(C2)CC1C3)Nc1ccc(I)cc1` (stereo unspecified), the growth in test [1] is 20.4%; in test [2], -17% (active); in test [3], 41.8%; in test [4], 85.8%; in test [5] it was 40.7%; in [6], 10.7%. Besides, the growth is 32% in [7], 0.379% (active) in test [8] and 2.98% (active) in test [9].
On to `C=C1C(=O)O[C@H]2[C@H]1CC/C(COC(=O)NCCc1ccc(OC)c(OC)c1)=C\CC[C@@]1(C)O[C@@H]21`, for which the growth was 39.5% in test [1]; 63.3% in test [2]; 58% in test [3]; 34.7% in test [4]; 80.3% in [5]; 95.8% in test [6]. Besides, the growth in test [7] is 47.2%; in test [8], 62.9%; in test [9], 65.7%.
With `COc1cc(/C=C/C(=O)c2cccnc2Nc2ccc(F)cc2)cc(OC)c1OC`, the growth was 0.388% (active) in test [1]; 94.2% in test [2]; 37.9% in test [3]; 22.6% in [4]; 21.6% in test [5]; 57.6% in test [6]. Also, the growth was 56.1% in test [7], 31.9% in test [8] and 70% in test [9].
As to `CCOC(=O)C(C)(C#N)C1C=CCCC1` (stereo unspecified), the growth in test [1] is 97.1%; in [2], 102%; in [3] it was 95.5%; in test [4], 98.8%; in [5], 93.8%; in test [6], 84.3%. Further, the figures for the growth in test [7], in test [8] and in test [9] were 91.8%, 93.6% and 81.2%, respectively.
For the compound `NC(=NCCCC1(c2ccccc2)CCCC1)Nc1ccc(Cl)cc1`, the growth was 37.8% in test [1]; -48.9% (active) in [2]; 1.92% (active) in [3]; 51.7% in [4]; 58.5% in [5]; 10% in test [6]. For the same compound, the growth in test [7] was 51.3%; in [8], 26.4%; in test [9], -65.5% (active).
Regarding `CN(C)c1ccc(NC(=O)c2ccc(/C=C/C(=O)c3ncc[nH]3)cc2)cc1`, the growth in test [1] is 20.2%; in [2], 87.9%; in test [3], 71.8%; in [4], 67.4%; in test [5], 56.2%; in [6] it was 74.6%. The growth in test [7] is 6.24% (active); in [8], 91.7%; in test [9], 67.8%.
As to `NCCNc1nc(Nc2ccc(-c3nc4ccccc4[nH]3)cc2)c2cn[nH]c2n1`, the growth in test [1] is 90.9%; in test [2], 68%; in test [3], 18.8%; in test [4], 43%; in [5], 68.1%; in [6], 62.9%. Further, the growth was -9.77% (active) in test [7], 104% in test [8] and 96.1% in test [9].
Regarding `CCOC(=O)c1cc(C(=O)c2ccc(O)c(O)c2)n2ccc(-c3ccn4c(C(=O)c5ccc(O)c(O)c5)cc(C(=O)OCC)c4c3)cc12`, the growth in test [1] is 93.8%; in test [2] it was 105%; in [3] it was 52.6%; in test [4], 86.5%; in test [5], 88.5%; in test [6], 102%. The growth is 92.5% in [7], 100% in test [8] and 93.2% in test [9].
`Clc1ccc2c(NCCCNc3nc(-n4ccnc4)nc4ccccc34)ccnc2c1`: the growth in [1] is 94.8%; in test [2], 102%; in test [3], 83.2%; in test [4], 81%; in test [5] it was 89%; in test [6], 89.6%. Moreover, the results for the growth in test [7], in test [8] and in [9] were 76.1%, 94.2% and 95.1%, respectively.
